# From PubChem BioAssay (Tox21)
# A number with no mark means an inactive call. Results filed as inconclusive are left out. Where a call stands in place of a potency, no number is given. Activity calls are given as the source filed them. Unless noted, calls come from the whole dose curve; as a rule, active = well fitted curve in the direction sought with a large enough effect in the repeat runs; inconclusive = weak or mixed curves; inactive = no such curve, though single readings can be large; an effect the other way counts as inactive or inconclusive.
# Legend:
# [1] = qHTS RealTime-Glo MT Cell Viability Assay in HEK293 cells - 0 hour (AID 1224880); note: top concentration of the series differs between compounds; nearly all actives have a fitted effect of over 45% in size
# Method in brief: (§1)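 Measured as luminescence from the same continuously cultured HEK293 wells at successive time points (0, 8, 16, 24, 32, 40 h) after compound addition. Reagent present from seeding; dosing at 5 h; incubation 37 C.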
# [2] = A CellTox Green Cytotoxicity Assay to monitor cytotoxicity in HEK293 cells - 32 hour (AID 1224881); note: nearly all actives have a fitted effect of over 40% in size
# Method in brief: (§2)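 Homogeneous no-lysis format: HEK293 cell suspension mixed with CellTox Green reagent, seeded, incubated 5 h at 37 C/5% CO2, then dosed by pintool with compound in DMSO.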
# [3] = A CellTox Green Cytotoxicity Assay to monitor cytotoxicity in HepG2 cells - 0 hour (AID 1224882); note: nearly all actives have a fitted effect of over 35% in size
# Method in brief: (§3)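 Fluorescent DNA-binding dye, 600 HepG2 cells/well, 5 h preincubation then compound in DMSO; same plates read at 0–40 h, 37 C.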
# [4] = A CellTox Green Cytotoxicity Assay to monitor cytotoxicity in HepG2 cells - 32 hour (AID 1224883); note: nearly all actives have a fitted effect of over 50% in size
# Method in brief: as §3
# [5] = qHTS RealTime-Glo MT Cell Viability Assay in HEK293 cells - 24 hour (AID 1224886); note: nearly all actives have a fitted effect of over 50% in size; note: potency is the fitted concentration of half-maximal effect; for activity change, negative = cytotoxicity: top concentration of the series differs between compounds
# Method in brief: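 Luminescence generated by NanoLuc from substrate produced by living HEK293 cells served as the viability signal. Each value reflects the reading at its stated time point during continuous 40 h compound exposure at 37 C.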
# [6] = qHTS RealTime-Glo MT Cell Viability Assay in HEK293 cells - 8 hour (AID 1224887); note: nearly all actives have a fitted effect of over 50% in size; note: potency is the fitted concentration of half-maximal effect; for activity change, negative = cytotoxicity: top concentration of the series differs between compounds
# Method in brief: as §1
# [7] = A CellTox Green Cytotoxicity Assay to monitor cytotoxicity in HEK293 cells - 16 hour (AID 1224888); note: nearly all actives have a fitted effect of over 35% in size
# Method in brief: as §2
# [8] = qHTS RealTime-Glo MT Cell Viability Assay in HepG2 cells - 0 hour (AID 1224889); note: nearly all actives have a fitted effect of over 50% in size
# Method in brief: (§4)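 Tox21 10K library screened in qHTS format on HepG2 cells carrying RealTime-Glo reagents. Compounds were added after a 5 h preincubation, and the luminescent signal from continuous culture was measured repeatedly during 40 h treatment.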
# [9] = A CellTox Green Cytotoxicity Assay to monitor cytotoxicity in HepG2 cells - 8 hour (AID 1224890); note: nearly all actives have a fitted effect of over 45% in size
# Method in brief: as §3
# [10] = qHTS assay to identify small molecule antagonists of the estrogen receptor alpha (ER-alpha) signaling pathway using the BG1 cell line in the presence of 0.1 nM 17-beta-estradiol - cell viability counter screen (AID 1259241); note: nearly all actives have a fitted effect of over 40% in size
# Method in brief: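 The cell line endogenously expresses full-length ER-alpha and carries four EREs driving luciferase. Cells are cultured 5 days hormone-free, treated 22 hr with compounds and 0.1 nM estradiol, then viability is read by fluorescence.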
# [11] = qHTS assay to identify small molecule antagonists of the androgen receptor (AR) signaling pathway using the MDA cell line in the presence of 0.5 nM R1881 - cell viability counter screen (AID 1259242); note: nearly all actives have a fitted effect of over 45% in size
# Method in brief: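 Human breast carcinoma MDA-kb2 cells, cultured without CO2, receive compounds alongside 0.5 nM (final) R1881 agonist. After 16 hr at 37C, viability is taken as live-cell protease signal.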
# [12] = target: Estrogen receptor (Homo sapiens) (UniProt P03372); assay: qHTS assay to identify small molecule antagonists of the estrogen receptor alpha (ER-alpha) signaling pathway using the BG1 cell line in the presence of 0.1 nM 17-beta-estradiol (AID 1259244); note: nearly all actives have a fitted effect of over 50% in size
# Method in brief: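 Seeding of stripped-serum-adapted VM7Luc4E2 cells, 24 h attachment, compound transfer, then 0.1 nM final 17beta-estradiol; after 22 h incubation, ONE-Glo reagent and luminescence reading.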
# [13] = qHTS assay to identify small molecule phospholipidosis (PLD) inducers (AID 1259344; active = well fitted curve in the direction sought with a large enough effect; an effect the other way counts as inactive or inconclusive)
# Method in brief: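 Accumulated phospholipid, stained red by LipidTOX during 24 h compound treatment of HepG2 cells at 37 C, is quantified from images as pit number and intensity, normalised per cell using Hoechst-stained nuclei.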
# [14] = qHTS assay to identify small molecule HDAC inhibitors (AID 1259364);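 note: wild-type HCT-116 cells with endogenous class I/II HDAC activity; top concentration of the series differs between compounds; nearly all actives have a fitted effect of over 45% in size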
# Method in brief: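 After a 2 hr compound incubation (37C, 5% CO2), HCT-116 cells seeded at 1,500/well the day before received HDAC-Glo reagent; signal read as luminescence after 30 min at room temperature.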
# [15] = qHTS assay to identify small molecule HDAC inhibitors - cell viability counter screen (AID 1259365)
# Method in brief: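 Viability readout: CellTiter-Glo luminescence. Wild-type HCT-116 cells, 2hr compound treatment following overnight attachment at 37 C.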
# [16] = qHTS assay to identify small molecule agonists of the sonic hedgehog signaling (Shh) pathway - cell viability counter screen (AID 1259366); note: nearly all actives have a fitted effect of over 50% in size; note: potency is the fitted concentration of half-maximal effect
# Method in brief: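 Viability measured fluorometrically (CellTiter-Fluor, 1hr, 37C) in 3T3 Gli1-Luc reporter cells after 23hr compound exposure within a 24hr incubation at 37C/5% CO2.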
# [17] = qHTS assay to identify small molecule antagonists of the sonic hedgehog signaling (Shh) pathway - cell viability counter screen (AID 1259367); note: nearly all actives have a fitted effect of over 55% in size; note: potency is the fitted concentration of half-maximal effect
# Method in brief: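 CellTiter-Fluor signal in conditioned medium-stimulated 3T3 Gli1-Luc cells, 23 hr compound exposure, 37C.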
# [18] = qHTS RealTime-Glo MT Cell Viability Assay in HepG2 cells - 16 hour (AID 1224885); note: nearly all actives have a fitted effect of over 50% in size
# Method in brief: as §4
# [19] = A CellTox Green Cytotoxicity Assay to monitor cytotoxicity in HEK293 cells - 8 hour (AID 1224884); note: nearly all actives have a fitted effect of over 35% in size
# Method in brief: as §2
# [20] = target: Androgen receptor (Homo sapiens) (UniProt P10275); assay: qHTS assay to identify small molecule antagonists of the androgen receptor (AR) signaling pathway using the MDA cell line in the presence of 0.5 nM R1881 (AID 1259243); note: nearly all actives have a fitted effect of over 50% in size; note: potency is the fitted concentration of half-maximal effect
# Method in brief: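 Cells: MDA-kb2 (MMTV-luc). Stimulus: 0.5 nM R1881. Time: 16 hr, 37C, no CO2. Detection: ONE-Glo luminescence after 30 min at RT.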
# Androgen receptor (Homo sapiens), sequence (P10275 whole entry, looked up): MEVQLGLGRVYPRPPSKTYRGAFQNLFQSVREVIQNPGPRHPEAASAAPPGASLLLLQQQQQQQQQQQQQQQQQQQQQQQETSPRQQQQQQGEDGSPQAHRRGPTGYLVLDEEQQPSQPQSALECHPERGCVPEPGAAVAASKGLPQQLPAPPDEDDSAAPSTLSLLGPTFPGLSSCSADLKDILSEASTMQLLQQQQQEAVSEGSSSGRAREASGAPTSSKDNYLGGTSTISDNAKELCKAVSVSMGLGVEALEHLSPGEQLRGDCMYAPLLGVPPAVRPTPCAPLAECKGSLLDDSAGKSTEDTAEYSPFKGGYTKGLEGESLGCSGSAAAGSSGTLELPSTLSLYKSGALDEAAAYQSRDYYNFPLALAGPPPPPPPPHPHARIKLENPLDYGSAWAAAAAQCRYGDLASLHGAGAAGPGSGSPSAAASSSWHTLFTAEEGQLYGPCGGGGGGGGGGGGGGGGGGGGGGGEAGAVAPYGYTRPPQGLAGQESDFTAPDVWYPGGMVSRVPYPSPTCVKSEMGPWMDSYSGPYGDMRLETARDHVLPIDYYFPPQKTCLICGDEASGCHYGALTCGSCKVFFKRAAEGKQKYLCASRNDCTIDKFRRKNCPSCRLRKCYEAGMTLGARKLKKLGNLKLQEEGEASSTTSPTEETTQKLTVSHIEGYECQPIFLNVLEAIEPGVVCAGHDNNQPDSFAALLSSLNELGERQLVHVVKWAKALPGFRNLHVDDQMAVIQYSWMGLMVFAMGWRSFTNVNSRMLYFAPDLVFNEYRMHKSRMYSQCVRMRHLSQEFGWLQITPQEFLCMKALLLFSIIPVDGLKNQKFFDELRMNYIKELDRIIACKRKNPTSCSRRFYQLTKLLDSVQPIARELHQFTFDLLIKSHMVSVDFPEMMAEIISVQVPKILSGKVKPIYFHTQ
# Estrogen receptor (Homo sapiens), sequence (P03372 whole entry, looked up): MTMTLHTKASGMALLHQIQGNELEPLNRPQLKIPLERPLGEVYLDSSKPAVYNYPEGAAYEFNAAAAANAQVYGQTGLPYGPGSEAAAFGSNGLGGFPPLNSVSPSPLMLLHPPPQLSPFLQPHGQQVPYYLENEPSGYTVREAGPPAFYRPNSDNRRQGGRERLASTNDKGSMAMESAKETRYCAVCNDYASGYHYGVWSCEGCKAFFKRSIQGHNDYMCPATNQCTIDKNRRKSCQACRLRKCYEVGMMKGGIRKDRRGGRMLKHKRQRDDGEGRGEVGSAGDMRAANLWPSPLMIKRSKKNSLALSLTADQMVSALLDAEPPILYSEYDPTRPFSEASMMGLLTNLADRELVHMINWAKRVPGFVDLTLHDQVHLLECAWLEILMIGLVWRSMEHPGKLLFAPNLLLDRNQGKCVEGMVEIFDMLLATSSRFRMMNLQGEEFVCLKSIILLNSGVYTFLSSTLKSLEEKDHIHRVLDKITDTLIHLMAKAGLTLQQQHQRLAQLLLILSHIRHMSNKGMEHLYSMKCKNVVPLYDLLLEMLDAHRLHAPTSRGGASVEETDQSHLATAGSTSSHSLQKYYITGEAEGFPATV
structure (smiles),measurement,setting,value
CC(C)(N)Cc1ccc(Cl)cc1,outcome,[1],inactive
same,Potency,[2],inactive
same,outcome,[3],inactive
same,Potency,[4],inactive
same,Potency,[5],inactive
same,Potency,[6],inactive
same,Potency,[7],inactive
same,outcome,[8],inactive
same,Potency,[9],inactive
same,outcome,[10],inactive
same,Potency,[11],inactive
same,Potency,[12],inactive
same,Potency,[13],inactive
same,Potency,[14],inactive
same,outcome,[15],inactive
same,Potency,[16],inactive
same,Potency,[17],inactive
O=c1[nH]c2ccccc2o1,outcome,[1],inactive
same,Potency,[2],inactive
same,outcome,[3],inactive
same,Potency,[4],inactive
same,Potency,[18],inactive
same,Potency,[5],inactive
same,Potency,[7],inactive
same,outcome,[8],inactive
same,Potency,[9],inactive
same,outcome,[10],inactive
same,Potency,[11],inactive
same,Potency,[14],inactive
same,outcome,[15],inactive
same,Potency,[16],inactive
same,Potency,[17],inactive
COC[C@@H](NC(C)=O)C(=O)NCc1ccccc1,outcome,[1],inactive
same,Potency,[2],inactive
same,Potency,[4],inactive
same,Potency,[19],inactive
same,Potency,[18],inactive
same,Potency,[5],inactive
same,Potency,[7],inactive
same,outcome,[8],inactive
same,Potency,[9],inactive
same,outcome,[10],inactive
same,Potency,[11],inactive
same,Potency,[20],inactive
same,Potency,[14],inactive
same,outcome,[15],inactive
same,Potency,[16],inactive
same,Potency,[17],inactive
O=C/C=C/c1ccco1,outcome,[1],inactive
same,Potency,[2],inactive
same,outcome,[3],inactive
same,Potency,[4],inactive
same,Potency,[18],inactive
same,Potency,[5],inactive
same,Potency,[6],inactive
same,outcome,[8],inactive
same,Potency,[9],inactive
same,outcome,[10],inactive
same,Potency,[11],inactive
same,Potency,[20],inactive
same,Potency,[14],inactive
same,outcome,[15],inactive
same,Potency,[16],inactive
same,Potency,[17],inactive
COC(=O)c1ccccc1CS(=O)(=O)NC(=O)Nc1nc(OC)cc(OC)n1,outcome,[1],inactive
same,Potency,[2],inactive
same,Potency,[4],inactive
same,Potency,[19],inactive
same,Potency,[18],inactive
same,Potency,[5],inactive
same,Potency,[6],inactive
same,outcome,[8],inactive
same,Potency,[9],inactive
same,outcome,[10],inactive
same,Potency,[11],inactive
same,Potency,[12],inactive
same,Potency,[14],inactive
same,outcome,[15],inactive
same,Potency,[16],inactive
same,Potency,[17],inactive
C[C@H](CN1CCOCC1)C(C(=O)N1CCCC1)(c1ccccc1)c1ccccc1,outcome,[1],inactive
same,Potency,[2],inactive
same,outcome,[3],inactive
same,Potency,[19],inactive
same,Potency,[18],inactive
same,Potency,[6],inactive
same,Potency,[7],inactive
same,outcome,[8],inactive
same,Potency,[9],inactive
same,outcome,[10],inactive
same,Potency,[11],inactive
same,Potency,[12],inactive
same,Potency,[13],inactive
same,Potency,[14],inactive
same,outcome,[15],inactive
CCCCCCC(=O)CCCCCC/C=C/C[C@@H](O)[C@H](O)[C@@](N)(CO)C(=O)O,"activity change, negative = cytotoxicity",[1],3.85% [at 15.8 µM]
same,cytotoxicity increase,[2],-8.63% [at 15.8 µM]
same,cytotoxicity,[3],-17.7% [at 15.8 µM]
same,cytotoxicity increase,[4],-23.6% [at 15.8 µM]
same,"activity change, negative = cytotoxic",[18],1.68% [at 15.8 µM]
same,"activity change, negative = cytotoxicity",[5],-0.165% [at 15.8 µM]
same,"activity change, negative = cytotoxicity",[6],-1.55% [at 15.8 µM]
same,"activity change, negative = cytotoxicity",[8],3.64% [at 15.8 µM]
same,"activity change, negative = cytotoxicity",[10],7.82% [at 19 µM]
same,"viability change, negative = cytotoxic",[11],8.38% [at 19 µM]
same,"activity change, negative = inhibition",[12],5.03% [at 19 µM]
same,Potency,[13],inactive
same,"activity change, negative = inhibition",[14],6.81% [at 19 µM]
same,"activity change, negative = cytotoxicity",[15],-0.234% [at 19 µM]
same,"viability change, negative = cytotoxic",[16],4.09% [at 19 µM]
O=[N+]([O-])c1cccc(CCl)c1,outcome,[1],inactive
same,Potency,[2],inactive
same,Potency,[4],inactive
same,Potency,[19],inactive
same,Potency,[18],inactive
same,Potency,[5],inactive
same,Potency,[6],inactive
same,Potency,[7],inactive
same,outcome,[8],inactive
same,Potency,[9],inactive
same,outcome,[10],inactive
same,Potency,[11],inactive
same,Potency,[14],inactive
same,outcome,[15],inactive
same,Potency,[16],inactive
same,Potency,[17],inactive
CN(C)CCc1c[nH]c2cccc(OP(=O)(O)O)c12,outcome,[1],inactive
same,Potency,[2],inactive
same,Potency,[4],inactive
same,Potency,[19],inactive
same,Potency,[18],inactive
same,Potency,[5],inactive
same,Potency,[6],inactive
same,Potency,[7],inactive
same,outcome,[8],inactive
same,Potency,[9],inactive
same,outcome,[10],inactive
same,Potency,[11],inactive
same,Potency,[12],inactive
same,Potency,[13],inactive
same,Potency,[14],inactive
same,outcome,[15],inactive
same,Potency,[16],inactive
same,Potency,[17],inactive
CC(C)NCC(O)c1ccc([N+](=O)[O-])cc1 (stereo not drawn),outcome,[1],inactive
same,Potency,[2],inactive
same,Potency,[4],inactive
same,Potency,[19],inactive
same,Potency,[18],inactive
same,Potency,[5],inactive
same,Potency,[6],inactive
same,Potency,[7],inactive
same,outcome,[8],inactive
same,Potency,[9],inactive
same,outcome,[10],inactive
same,Potency,[11],inactive
same,Potency,[13],inactive
same,Potency,[14],inactive
same,outcome,[15],inactive
same,Potency,[16],inactive
same,Potency,[17],inactive
C[C@H]1CCCC(=O)CCC/C=C/c2cc(O)cc(O)c2C(=O)O1,outcome,[1],inactive
same,Potency,[2],inactive
same,Potency,[4],inactive
same,Potency,[19],inactive
same,Potency,[18],inactive
same,Potency,[5],33.4 µM (active)
same,Potency,[6],42.1 µM (active)
same,Potency,[7],inactive
same,outcome,[8],inactive
same,Potency,[9],inactive
same,outcome,[10],inactive
same,Potency,[11],inactive
same,Potency,[20],20.9 µM (active)
same,Potency,[14],inactive
same,outcome,[15],inactive
same,Potency,[16],20.9 µM (active)
same,Potency,[17],23.4 µM (active)
COc1ccc(C=O)cc1O,outcome,[1],inactive
same,Potency,[2],inactive
same,outcome,[3],inactive
same,Potency,[4],inactive
same,Potency,[18],inactive
same,Potency,[6],inactive
same,Potency,[7],inactive
same,outcome,[8],inactive
same,Potency,[9],inactive
same,outcome,[10],inactive
same,Potency,[11],inactive
same,Potency,[20],inactive
same,Potency,[12],inactive
same,Potency,[14],inactive
same,outcome,[15],inactive
same,Potency,[16],inactive
same,Potency,[17],inactive
BrCCc1ccccc1,outcome,[1],inactive
same,Potency,[2],inactive
same,outcome,[3],inactive
same,Potency,[4],inactive
same,Potency,[18],inactive
same,Potency,[5],inactive
same,Potency,[6],inactive
same,Potency,[7],inactive
same,outcome,[8],inactive
same,Potency,[9],inactive
same,outcome,[10],inactive
same,Potency,[11],inactive
same,Potency,[14],inactive
same,outcome,[15],inactive
same,Potency,[16],inactive
same,Potency,[17],inactive
Cc1cc(OC(=O)N(C)C)nn1C(=O)N(C)C,outcome,[1],inactive
same,Potency,[2],inactive
same,Potency,[4],inactive
same,Potency,[19],inactive
same,Potency,[18],inactive
same,Potency,[5],inactive
same,Potency,[6],inactive
same,Potency,[7],inactive
same,outcome,[8],inactive
same,Potency,[9],inactive
same,outcome,[10],inactive
same,Potency,[11],inactive
same,Potency,[12],inactive
same,Potency,[14],inactive
same,outcome,[15],inactive
same,Potency,[16],inactive
same,Potency,[17],inactive
